Source: PubChem BioAssay AID1159580 (chemical genetic matrix, 2015)
The campaign covered roughly 5,500 compounds. About 2,000 (36%) were called active. Inconclusive results (about 18%) are left out. Cut-off read from the data, not from the text of the source: active = normalized growth mostly below about 0.91 (no sharp cut-off); inconclusive = no clear call, values can overlap the other calls; inactive = mostly above about 0.92. Some of the results follow.

Assay: chemical genetic growth profiling, strain panel (AID 1159580);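 note: tested at 20 µM; growth read once vehicle control cultures reached saturation at 30 °C; 1 = growth at the plate median or of vehicle wells; lower values mean less growth of the strain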
Conditions: growth OD

Measured: normalized growth

CCCCC1C(=O)N(c2ccccc2)N(c2ccc(O)cc2)C1=O (stereo not given)
inactive: S. cerevisiae deletion strains, locus YJR075W, strain HOC1, stronger effect = lower value 0.998 | S. cerevisiae deletion strains, locus YKL009W, strain mrt4, stronger effect = lower value 1.01 | S. cerevisiae deletion strains, locus YKL068W, stronger effect = lower value 0.987 | S. cerevisiae deletion strains, locus YKL085W, strain MDH1 (second series), stronger effect = lower value 0.993 | S. cerevisiae deletion strains, locus YKL085W, strain MDH1, stronger effect = lower value 0.993 | S. cerevisiae deletion strains, locus YKL160W, strain elf1, stronger effect = lower value 1.03 | S. cerevisiae deletion strains, locus YKL190W, strain CNB1, stronger effect = lower value 1 | S. cerevisiae deletion strains, locus YKR001C, strain vps1, stronger effect = lower value 0.927 | S. cerevisiae deletion strains, locus YKR026C, strain gcn3, stronger effect = lower value 1.01 | S. cerevisiae deletion strains, locus YKR091W, strain srl3, stronger effect = lower value 0.996 | S. cerevisiae deletion strains, locus YLL001W, strain dnm1, stronger effect = lower value 1.02 | S. cerevisiae deletion strains, locus YLL026W, stronger effect = lower value 1 | S. cerevisiae deletion strains, locus YLL041C, strain sdh2, stronger effect = lower value 1 | S. cerevisiae deletion strains, locus YLR027C, strain aat2, stronger effect = lower value 0.994 | S. cerevisiae deletion strains, locus YLR039C, strain RIC1, stronger effect = lower value 0.963 | S. cerevisiae deletion strains, locus YLR058C, strain SHM2, stronger effect = lower value 0.976 | S. cerevisiae deletion strains, locus YLR102C, strain apc9, stronger effect = lower value 0.996 | S. cerevisiae deletion strains, locus YLR113W, strain HOG1, stronger effect = lower value 0.948 | S. cerevisiae deletion strains, locus YLR221C, strain rsa3, stronger effect = lower value 1.02 | S. cerevisiae deletion strains, locus YLR258W, strain gsy2, stronger effect = lower value 0.998 | S. cerevisiae deletion strains, locus YLR262C, strain YPT6 (second series), stronger effect = lower value 0.956 | S. cerevisiae deletion strains, locus YLR262C, strain YPT6, stronger effect = lower value 0.903 | S. cerevisiae deletion strains, locus YLR268W, strain sec22, stronger effect = lower value 1.04 | S. cerevisiae deletion strains, locus YLR320W, strain mms22, stronger effect = lower value 1.04 | S. cerevisiae deletion strains, locus YLR330W, strain CHS5, stronger effect = lower value 0.996 | S. cerevisiae deletion strains, locus YLR342W, strain FKS1 (second series), stronger effect = lower value 0.99 | S. cerevisiae deletion strains, locus YLR342W, strain FKS1, stronger effect = lower value 1.01 | S. cerevisiae deletion strains, locus YLR357W, strain rsc2, stronger effect = lower value 1.01 | S. cerevisiae deletion strains, locus YLR370C, strain arc18, stronger effect = lower value 1 | S. cerevisiae deletion strains, locus YLR371W, strain rom2, stronger effect = lower value 0.971 | S. cerevisiae deletion strains, locus YLR384C, strain iki3, stronger effect = lower value 0.997 | S. cerevisiae deletion strains, locus YLR418C, strain cdc73, stronger effect = lower value 1 | S. cerevisiae deletion strains, locus YML016C, strain PPZ1, stronger effect = lower value 0.991 | S. cerevisiae deletion strains, locus YML032C, strain rad52, stronger effect = lower value 0.996 | S. cerevisiae deletion strains, locus YML120C, strain ndi1, stronger effect = lower value 1.01 | S. cerevisiae deletion strains, locus YML124C, strain tub3, stronger effect = lower value 0.99 | S. cerevisiae deletion strains, locus YMR058W, strain fet3, stronger effect = lower value 1 | S. cerevisiae deletion strains, locus YMR078C, strain ctf18, stronger effect = lower value 0.986 | S. cerevisiae deletion strains, locus YMR125W, strain sto1, stronger effect = lower value 1 | S. cerevisiae deletion strains, locus YMR129W, stronger effect = lower value 1.01 | S. cerevisiae deletion strains, locus YMR205C, strain PFK2, stronger effect = lower value 1.02 | S. cerevisiae deletion strains, locus YMR223W, strain ubp8, stronger effect = lower value 0.968 | S. cerevisiae deletion strains, locus YMR231W, strain pep5, stronger effect = lower value 1 | S. cerevisiae deletion strains, locus YMR307W, strain GAS1, stronger effect = lower value 0.952 | S. cerevisiae deletion strains, locus YNL067W, strain RPL9B, stronger effect = lower value 0.999 | S. cerevisiae deletion strains, locus YNL071W, strain lat1, stronger effect = lower value 0.997 | S. cerevisiae deletion strains, locus YNL153C, strain GIM3, stronger effect = lower value 0.984 | S. cerevisiae deletion strains, locus YNL183C, strain NPR1, stronger effect = lower value 0.954 | S. cerevisiae deletion strains, locus YNL209W, strain ssb2, stronger effect = lower value 1 | S. cerevisiae deletion strains, locus YNL233W, strain BNI4, stronger effect = lower value 0.989 | S. cerevisiae deletion strains, locus YNL248C, strain rpa49, stronger effect = lower value 1.03 | S. cerevisiae deletion strains, locus YNL250W, strain rad50, stronger effect = lower value 0.985 | S. cerevisiae deletion strains, locus YNL271C, strain bni1, stronger effect = lower value 1 | S. cerevisiae deletion strains, locus YNL298W, strain CLA4, stronger effect = lower value 0.987 | S. cerevisiae deletion strains, locus YNL307C, strain MCK1, stronger effect = lower value 0.987 | S. cerevisiae deletion strains, locus YNL322C, strain KRE1 (second series), stronger effect = lower value 1.02 | S. cerevisiae deletion strains, locus YNL322C, strain KRE1, stronger effect = lower value 0.993 | S. cerevisiae deletion strains, locus YNR049C, strain mso1, stronger effect = lower value 1.01 | S. cerevisiae deletion strains, locus YNR052C, strain pop2, stronger effect = lower value 0.996 | S. cerevisiae deletion strains, locus YOL006C, strain TOP1, stronger effect = lower value 0.982 | S. cerevisiae deletion strains, locus YOL012C, strain htz1 0.972 | S. cerevisiae deletion strains, locus YOL147C, strain pex11, stronger effect = lower value 0.998 | S. cerevisiae deletion strains, locus YOR001W, strain rrp6, stronger effect = lower value 0.989 | S. cerevisiae deletion strains, locus YOR061W, strain CKA2, stronger effect = lower value 0.959 | S. cerevisiae deletion strains, locus YOR069W, strain VPS5, stronger effect = lower value 1 | S. cerevisiae deletion strains, locus YOR070C, strain gyp1, stronger effect = lower value 1.02 | S. cerevisiae deletion strains, locus YOR080W, strain dia2, stronger effect = lower value 0.993 | S. cerevisiae deletion strains, locus YOR083W, strain WHI5, stronger effect = lower value 1.04 | S. cerevisiae deletion strains, locus YOR106W, strain vam3, stronger effect = lower value 1.02 | S. cerevisiae deletion strains, locus YOR136W, strain idh2, stronger effect = lower value 0.983 | S. cerevisiae deletion strains, locus YOR144C, strain elg1, stronger effect = lower value 0.985 | S. cerevisiae deletion strains, locus YOR184W, strain ser1, stronger effect = lower value 0.983 | S. cerevisiae deletion strains, locus YOR231W, strain MKK1, stronger effect = lower value 0.987 | S. cerevisiae deletion strains, locus YOR265W, strain rbl2, stronger effect = lower value 0.996 | S. cerevisiae deletion strains, locus YOR270C, strain vph1, stronger effect = lower value 1.03 | S. cerevisiae deletion strains, locus YOR290C, strain snf2, stronger effect = lower value 1.02 | S. cerevisiae deletion strains, locus YOR316C, strain cot1, stronger effect = lower value 0.989 | S. cerevisiae deletion strains, locus YPL051W, strain arl3, stronger effect = lower value 1.01 | S. cerevisiae deletion strains, locus YPL055C, strain LGE1, stronger effect = lower value 0.938 | S. cerevisiae deletion strains, locus YPL078C, strain atp4, stronger effect = lower value 1.02 | S. cerevisiae deletion strains, locus YPL106C, strain sse1, stronger effect = lower value 1.02 | S. cerevisiae deletion strains, locus YPL240C, strain hsp82, stronger effect = lower value 1.01 | S. cerevisiae deletion strains, locus YPL241C, strain CIN2, stronger effect = lower value 0.99 | S. cerevisiae deletion strains, locus YPL256C, strain CLN2, stronger effect = lower value 0.953 | S. cerevisiae deletion strains, locus YPR119W, strain clb2, stronger effect = lower value 0.982 | S. cerevisiae deletion strains, locus YPR141C, strain kar3, stronger effect = lower value 0.972 | S. cerevisiae deletion strains, locus YPR163C, strain tif3, stronger effect = lower value 0.986 | S. cerevisiae deletion strains, locus YPR167C, strain met16, stronger effect = lower value 0.987 | S. cerevisiae deletion strains, strain wtn01, stronger effect = lower value 1 | S. cerevisiae strains, strain wild type, stronger effect = lower value 1
